tested on: HNSC; test: growth inhibition (% activity, log2 RLU normalised to DMSO / staurosporine); higher = more growth inhibition; details: 33 µM
How it was run: (§1)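 Cells (pHGG lines and H9-derived neural stem cells) were plated on Geltrex-coated 384-well plates and exposed to approved drugs at a single final concentration of about 33 μM, in triplicate, for 7 days at 37 °C, 5% CO2. Log2-transformed CellTiter-Glo luminescence was normalised per plate to % activity between solvent and positive control wells, and the growth-inhibition value is the median over replicates.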

Structure (SMILES)	growth inhibition [%]
Oc1ccc(/C=C/c2cc(O)cc(O)c2)cc1	3.97
CN1C2CCCC1CC(NC(=O)c1nn(C)c3ccccc13)C2 (stereo not drawn)	1.6
CC(C)(C)c1nc(-c2cccc(NS(=O)(=O)c3c(F)cccc3F)c2F)c(-c2ccnc(N)n2)s1	22.9
CC(C)OC(=O)C(C)(C)Oc1ccc(C(=O)c2ccc(Cl)cc2)cc1	54.6
CC1CCc2cc(F)cc3c(=O)c(C(=O)O)cn1c23 (stereo not drawn)	0.388
CC(=O)NC[C@H]1CN(c2ccc(N3CCOCC3)c(F)c2)C(=O)O1	6.16
O=C(O)c1ccccc1	1.02
Cc1ccnc2c1NC(=O)c1cccnc1N2C1CC1	2
Nc1nc2ccc(OC(F)(F)F)cc2s1	4.46
CCOC(=O)c1ncn2c1CN(C)C(=O)c1cc(F)ccc1-2	0.0947
Nc1nccs1	5.02
Cn1ccnc1S	-4.2
N#C[C@@H]1C[C@@H]2C[C@@H]2N1C(=O)[C@@H](N)C12CC3CC(CC(O)(C3)C1)C2	8.15
CC(C)CC(N)=O	-1.96
COc1ccccc1OCC(O)COC(N)=O (stereo not drawn)	-1.62
CCCc1cc(=O)[nH]c(=S)[nH]1	-0.282
CC1(C)O[C@@H]2C[C@H]3[C@@H]4CCC5=CC(=O)C=C[C@]5(C)[C@@]4(F)[C@@H](O)C[C@]3(C)[C@]2(C(=O)CO)O1	-2.22
CN(C)CCOC(c1ccccc1)c1ccccc1	2.53
CCOC(=O)c1c(CSc2ccccc2)n(C)c2cc(Br)c(O)c(CN(C)C)c12	53.4
CS(=O)(=O)c1ccc(C2=C(c3ccccc3)C(=O)OC2)cc1	-3.76

Structure (SMILES)	growth inhibition [%]
Fc1ccc([C@@H]2CCNC[C@H]2COc2ccc3c(c2)OCO3)cc1	54.9
NC(=O)c1ncn([C@@H]2O[C@H](CO)[C@@H](O)[C@H]2O)c1O	1.34
COc1cc2c(cc1O)CC[C@@H]1[C@@H]2CC[C@]2(C)[C@@H](O)CC[C@@H]12	53.5
COc1ccccc1OCC(O)CO (stereo not drawn)	-6.5
CC(=O)O[C@H]1C(=O)[C@@]2(C)[C@H]([C@H](OC(=O)c3ccccc3)[C@]3(O)C[C@H](OC(=O)[C@H](O)[C@@H](NC(=O)c4ccccc4)c4ccccc4)C(C)=C1C3(C)C)[C@]1(OC(C)=O)CO[C@@H]1C[C@@H]2O	60.4
CC1CNc2c(cccc2S(=O)(=O)N[C@@H](CCCNC(=N)N)C(=O)N2CC[C@@H](C)C[C@@H]2C(=O)O)C1 (stereo partly drawn)	12.3
N[C@@H]1CN(c2c(F)cc3c(=O)c(C(=O)O)cn([C@@H]4C[C@@H]4F)c3c2Cl)CC12CC2	0.64
C=Cc1c(C)c2cc3nc(cc4[nH]c(cc5nc(cc1[nH]2)C(C)=C5CCC(=O)O)c(CCC(=O)OC)c4C)C1(C)C3=CC=C(C(=O)OC)C1C(=O)OC (stereo not drawn)	2.35
CN1CCN(CCCN2c3ccccc3Sc3ccc(C(F)(F)F)cc32)CC1	9.67
CC(c1cc2ccccc2s1)N(O)C(N)=O (stereo not drawn)	-0.145
CN1CCN(c2cc3c(cc2F)c(=O)c(C(=O)O)cn3-c2ccc(F)cc2)CC1	4.83
CC1(C)S[C@@H]2[C@H](NC(=O)[C@H](NC(=O)N3CCNC3=O)c3ccccc3)C(=O)N2[C@H]1C(=O)O	-1.56
Cc1cccn2c(=O)c(-c3nnn[nH]3)cnc12	-1.69
CC(C)(C(=O)O)c1ccc(C(O)CCCN2CCC(C(O)(c3ccccc3)c3ccccc3)CC2)cc1 (stereo not drawn)	3.07
CCOC(=O)CC(=O)N1CCSC1COc1ccccc1OC (stereo not drawn)	3.53
Cc1cnc(NC(=O)C2=C(O)c3ccccc3S(=O)(=O)N2C)s1	0.475
CC(C)(S)[C@@H](N)C(=O)O	45.1
CCCCNC(=O)NS(=O)(=O)c1ccc(C)cc1	8.77
CCN1CCN(C(=O)NC(C(=O)NC2C(=O)N3C(C(=O)O)=C(CSc4nnnn4C)CSC23)c2ccc(O)cc2)C(=O)C1=O (stereo not drawn)	-1.87

tested on: SUDIPGIV (diffuse intrinsic pontine glioma line); test: as above; details: 33 µM
How it was run: as §1

Structure (SMILES)	growth inhibition [%]
Oc1ccc(/C=C/c2cc(O)cc(O)c2)cc1	-5.92
CN1C2CCCC1CC(NC(=O)c1nn(C)c3ccccc13)C2 (stereo not drawn)	0.0415
CC(C)(C)c1nc(-c2cccc(NS(=O)(=O)c3c(F)cccc3F)c2F)c(-c2ccnc(N)n2)s1	-0.469
CC(C)OC(=O)C(C)(C)Oc1ccc(C(=O)c2ccc(Cl)cc2)cc1	1.24
CC1CCc2cc(F)cc3c(=O)c(C(=O)O)cn1c23 (stereo not drawn)	-1.52
CC(=O)NC[C@H]1CN(c2ccc(N3CCOCC3)c(F)c2)C(=O)O1	4.69
O=C(O)c1ccccc1	1.15
Cc1ccnc2c1NC(=O)c1cccnc1N2C1CC1	1.95
Nc1nc2ccc(OC(F)(F)F)cc2s1	-0.776
CCOC(=O)c1ncn2c1CN(C)C(=O)c1cc(F)ccc1-2	-1.75
Nc1nccs1	0.246
Cn1ccnc1S	-2.69
N#C[C@@H]1C[C@@H]2C[C@@H]2N1C(=O)[C@@H](N)C12CC3CC(CC(O)(C3)C1)C2	7.37
CC(C)CC(N)=O	-1.02
COc1ccccc1OCC(O)COC(N)=O (stereo not drawn)	-1
CCCc1cc(=O)[nH]c(=S)[nH]1	-1.58
CC1(C)O[C@@H]2C[C@H]3[C@@H]4CCC5=CC(=O)C=C[C@]5(C)[C@@]4(F)[C@@H](O)C[C@]3(C)[C@]2(C(=O)CO)O1	-0.618
CN(C)CCOC(c1ccccc1)c1ccccc1	-1.12
CCOC(=O)c1c(CSc2ccccc2)n(C)c2cc(Br)c(O)c(CN(C)C)c12	-4.36
CS(=O)(=O)c1ccc(C2=C(c3ccccc3)C(=O)OC2)cc1	-4.83

Structure (SMILES)	growth inhibition [%]
Fc1ccc([C@@H]2CCNC[C@H]2COc2ccc3c(c2)OCO3)cc1	-0.812
NC(=O)c1ncn([C@@H]2O[C@H](CO)[C@@H](O)[C@H]2O)c1O	-0.809
COc1cc2c(cc1O)CC[C@@H]1[C@@H]2CC[C@]2(C)[C@@H](O)CC[C@@H]12	20.7
COc1ccccc1OCC(O)CO (stereo not drawn)	-1.52
CC(=O)O[C@H]1C(=O)[C@@]2(C)[C@H]([C@H](OC(=O)c3ccccc3)[C@]3(O)C[C@H](OC(=O)[C@H](O)[C@@H](NC(=O)c4ccccc4)c4ccccc4)C(C)=C1C3(C)C)[C@]1(OC(C)=O)CO[C@@H]1C[C@@H]2O	25.9
CC1CNc2c(cccc2S(=O)(=O)N[C@@H](CCCNC(=N)N)C(=O)N2CC[C@@H](C)C[C@@H]2C(=O)O)C1 (stereo partly drawn)	1.8
N[C@@H]1CN(c2c(F)cc3c(=O)c(C(=O)O)cn([C@@H]4C[C@@H]4F)c3c2Cl)CC12CC2	0.64
C=Cc1c(C)c2cc3nc(cc4[nH]c(cc5nc(cc1[nH]2)C(C)=C5CCC(=O)O)c(CCC(=O)OC)c4C)C1(C)C3=CC=C(C(=O)OC)C1C(=O)OC (stereo not drawn)	-0.469
CN1CCN(CCCN2c3ccccc3Sc3ccc(C(F)(F)F)cc32)CC1	4.53
CC(c1cc2ccccc2s1)N(O)C(N)=O (stereo not drawn)	-2.98
CN1CCN(c2cc3c(cc2F)c(=O)c(C(=O)O)cn3-c2ccc(F)cc2)CC1	0.444
CC1(C)S[C@@H]2[C@H](NC(=O)[C@H](NC(=O)N3CCNC3=O)c3ccccc3)C(=O)N2[C@H]1C(=O)O	-0.88
Cc1cccn2c(=O)c(-c3nnn[nH]3)cnc12	-0.133
CC(C)(C(=O)O)c1ccc(C(O)CCCN2CCC(C(O)(c3ccccc3)c3ccccc3)CC2)cc1 (stereo not drawn)	0.0574
CCOC(=O)CC(=O)N1CCSC1COc1ccccc1OC (stereo not drawn)	4.58
Cc1cnc(NC(=O)C2=C(O)c3ccccc3S(=O)(=O)N2C)s1	-3.44
CC(C)(S)[C@@H](N)C(=O)O	-0.3
CCCCNC(=O)NS(=O)(=O)c1ccc(C)cc1	1.65
CCN1CCN(C(=O)NC(C(=O)NC2C(=O)N3C(C(=O)O)=C(CSc4nnnn4C)CSC23)c2ccc(O)cc2)C(=O)C1=O (stereo not drawn)	-3.07

From the supplement of paper PMC8253809
